An excerpt weighted towards active compounds, which were near 2.5% of everything screened.
TMEM16A inh: TMEM16A chloride channel inhibitors, primary screen, cell-based, HTS. Anoctamin-1 (Mus musculus), Q8BHY3. HEK293 TMEM16A/YFP iodide influx fluorescence, ionomycin. normalized B-score (activity score, 25-100; higher = stronger inhibition) at 10 µM. 310,000 compounds, 1.2% hits;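 active = ratio plate-corrected score three or more library SD toward inhibition, starting fluorescence score within five deviations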;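 note: score derived from kinetic fluorescence span divided by baseline fluorescence per well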
Target sequence (Q8BHY3 whole entry, looked up): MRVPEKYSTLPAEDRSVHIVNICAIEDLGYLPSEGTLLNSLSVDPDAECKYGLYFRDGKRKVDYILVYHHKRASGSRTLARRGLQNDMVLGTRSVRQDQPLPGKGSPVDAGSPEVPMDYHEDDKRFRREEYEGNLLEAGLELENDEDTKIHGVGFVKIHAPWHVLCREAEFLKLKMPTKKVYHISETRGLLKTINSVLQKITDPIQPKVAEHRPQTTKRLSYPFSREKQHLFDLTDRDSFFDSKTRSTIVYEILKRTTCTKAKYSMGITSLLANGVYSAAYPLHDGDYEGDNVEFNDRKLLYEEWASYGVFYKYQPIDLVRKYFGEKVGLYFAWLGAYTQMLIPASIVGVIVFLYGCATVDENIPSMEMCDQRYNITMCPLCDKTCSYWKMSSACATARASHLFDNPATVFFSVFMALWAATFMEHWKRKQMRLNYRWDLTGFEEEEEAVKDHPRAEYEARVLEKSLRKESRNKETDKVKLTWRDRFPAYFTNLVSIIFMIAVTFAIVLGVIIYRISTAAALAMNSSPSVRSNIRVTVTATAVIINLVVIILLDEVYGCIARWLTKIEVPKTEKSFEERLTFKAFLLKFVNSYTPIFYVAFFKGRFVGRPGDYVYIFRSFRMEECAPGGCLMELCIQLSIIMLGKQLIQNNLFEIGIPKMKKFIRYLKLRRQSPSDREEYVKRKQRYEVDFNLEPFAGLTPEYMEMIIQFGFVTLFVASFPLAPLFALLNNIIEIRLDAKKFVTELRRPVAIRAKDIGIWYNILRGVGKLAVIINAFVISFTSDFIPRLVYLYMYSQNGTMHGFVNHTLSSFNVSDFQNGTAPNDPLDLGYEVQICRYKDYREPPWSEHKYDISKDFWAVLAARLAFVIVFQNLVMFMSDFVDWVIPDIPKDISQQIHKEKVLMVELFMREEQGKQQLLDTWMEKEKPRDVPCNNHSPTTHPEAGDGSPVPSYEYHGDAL
aSyn 5UTR inh: MLPCN primary screen, SNCA 5' untranslated region. alpha-synuclein 5'UTR reporter, inhibitor activity. inhibition, % (tested at 7.5 µM). 300,000 compounds, 0.82% hits. AID 1813, 2009; in the data active = inhibition above about 60%;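 note: H4 neuroglioblastoma cells stably carrying SNCA 5'UTR luciferase fusion; 0% = DMSO wells and 100% = positive control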
TMEM16A act: TMEM16A chloride channel activators or potentiators, primary screen, cell-based, HTS; HEK293 TMEM16A/YFP-H148Q/I152L, iodide quench fluorescence; stronger effect = lower value; B-score at 10 µM; Anoctamin-1 (Mus musculus), Q8BHY3; 340,000 compounds, 0.3% hits;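 active = fluorescence-ratio B-score plate-corrected deviation score at least 3 library SD below zero, with starting fluorescence score within 5 deviations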;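 note: channel opened by trigger with iodide after compound preincubation; score built on the fluorescence ratio of max minus min over baseline; more negative score means more quench and so TMEM16A activation or potentiation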
Jurkat NFkB inh: inhibitors of induced NF-kB luciferase reporter, primary screen, TCR NF-kB activation inhibitor project, cell-based, luminescence, uHTS; Jurkat, PMA/ionomycin-induced NF-kB luciferase reporter; inhibition, % at 4 µM; 330,000 compounds, 0.53% hits; AID 435003, 2010; in the data active = inhibition above about 50%
KLF5 inhibitor: KLF5 expression inhibitors, primary screen, DLD-1 cells, luminescence; DLD-1 KLF5 promoter-luciferase reporter; 290,000 compounds, 0.23% hits; inhibition, % at 5 µM;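 active = inhibition above a per-plate limit of that plate's mean compound inhibition plus 3 SD, cut at about 60% in these data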;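 note: 0% = DMSO wells and 100% = LY294002 at 200 µM; higher means less KLF5 promoter-driven luciferase light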
697 NFkB inh: inhibitors of PMA/ionomycin-induced NF-kB reporter, 697 cells, primary screen, B-cell NF-kB inhibitor project, cell-based, luminescence, uHTS; 697 B-cell NF-kB luciferase reporter, 16 h; inhibition, % at 4 µM; AID 435022, 2010; 330,000 compounds, 0.33% hits; in the data active = inhibition above about 35%
TMEM16A reconf: TMEM16A chloride channel inhibitors, confirmation, cell-based, re-confirmation | shares compounds with TMEM16A inh | HEK293 TMEM16A/YFP-H148Q, iodide quench fluorescence; ionomycin added to raise cell calcium | inhibition, % at 10 µM | 2,300 compounds, 39% hits;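 active = mean duplicate percent inhibition, scaled so buffer wells are 0 and the reference blocker 100, over three buffer SD above buffer mean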
TMEM16A Ca cntr: calcium mobilization in TMEM16A/YFP HEK293 cells, confirmation, counter-screen for TMEM16A inhibitor project; calcium response (% of ionomycin), % at 10 µM; AID 652231, 2013; shares compounds with TMEM16A inh; Fluo4 calcium mobilization; 2,300 compounds, 2% hits;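 active = duplicate-averaged calcium signal over 20% of the ionomycin maximum, relative to buffer baseline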;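 note: each well's signal is peak minus trough fluorescence divided by its pre-addition baseline; 0% = buffer wells and 100% = ionomycin wells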
Parental YFP cnt: iodide YFP quench changes in parental YFP-HEK293, counter-screen for TMEM16A inhibitor project, cell-based. ionomycin. AID 652233, 2013. 2,300 tested, under 10 active. YFP ratio F(max-min)/F0 at 10 µM. shares compounds with TMEM16A inh;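 active = yellow fluorescent protein signal ratio exceeding the buffer control mean by over 5 SD of those controls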;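 note: ratio is mean of duplicate wells from kinetic YFP trace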
ClC-1 inh: ClC-1 chloride channel inhibition, selectivity assay for TMEM16A inhibitor project, cell-based, voltage-dependent ClC-1; AID 652236, 2013; CHO ClC-1-YFP, iodide influx fluorescence quench; iodide control reads 0, buffer control 100; ratio percent, % at 10 µM; 2,300 tested, under 10 active; shares compounds with TMEM16A inh;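 active = duplicate-mean ratio percent above the mean of iodide-only control wells, which defines zero, plus 5 of their SD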;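 note: higher percent means stronger block of ClC-1 iodide influx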
An asterisk follows results filed as active; i = inactive; ? = inconclusive; . = not tested or not shown.

SMILES	TMEM16A inh	aSyn 5UTR inh	TMEM16A act	Jurkat NFkB inh	KLF5 inhibitor	697 NFkB inh	TMEM16A reconf	TMEM16A Ca cntr	Parental YFP cnt	ClC-1 inh
Cc1ccc(-c2noc(CSc3nnnn3C3CCCCC3)n2)cc1	100*	5.3	i	-5.8	-21.7	18.8	29.5%*	i	-1.12	-12.0
COc1ccc(C(=O)C(CN2CCOCC2)c2ccccc2)cc1 (configuration not stated)	i	-80.2	i	26.0	-3.4	-62.1	.	.	.	.
O=C(CCN1C(=O)COc2ccccc21)N1CCCCC1	i	23.4	i	5.4	-12.6	19.2	i	i	-0.957	-5.5
O=C(O)c1ccc(N=Nc2c(O)[nH]c3ccc(Br)cc23)cc1	i	-188.3	i	-15.4	-124.5	-194.7	17.0%*	i	-0.765	-7.5
C=CCn1cnnc1SCC(=O)Nc1cccnc1Cl	.	.	.	-9.3	.	-41.1	.	.	.	.
COC(=O)c1ccc2nc(NC(=O)C(C)(C)C)sc2c1	i	?	i	-25.3	-41.5	-90.3	.	.	.	.
CC1=NN(c2ccccc2)C(=O)/C1=C\C=C1\N(C)c2ccccc2C1(C)C	i	26.9	i	1.3	-11.6	17.0	30.0%*	i	-0.816	3.5
COC(=O)c1ccc(C(=O)OC)c(NS(C)(=O)=O)c1	25*	30.2	i	-13.1	-17.9	2.5	i	i	-0.957	-11.0
Cc1cc(C(=O)CSc2n[nH]c(-c3ccccc3F)n2)c(C)n1Cc1cccs1	100*	15.8	i	3.5	-19.1	14.8	i	i	-1.06	-4.5
O=C(Nc1cccc(S(=O)(=O)Nc2ccccc2F)c1)c1ccc2ccccc2n1	100*	7.5	i	-4.6	-43.0	-27.1	i	i	-0.926	-5.0
N/C(Cc1ccc([N+](=O)[O-])cc1)=N\OC(=O)c1ccc([N+](=O)[O-])cc1	i	-4.0	i	9.2	-5.9	16.6	.	.	.	.
Cc1ccc2[nH]c(=O)c(CN(Cc3ccco3)S(=O)(=O)c3c(C)ccc4nsnc34)cc2c1	i	28.5	i	11.1	-15.4	0.7	.	.	.	.
COc1ccc(Cn2c(CO)cnc2SCC(=O)Nc2cccc(NC(C)=O)c2)cc1	i	4.5	i	-6.5	-7.9	-4.5	.	.	.	.
Cc1nn(C)c(Cl)c1NC(=O)OCc1ccc(Cl)cc1Cl	25*	15.2	i	40.5	19.1	-49.8	i	i	-0.79	-16.5
O=C1CN(S(=O)(=O)c2cccc(Cl)c2Cl)c2ccccc2N1	i	-13.9	i	10.9	-10.9	9.7	.	.	.	.
CCOc1ccc(Nc2cc(Nc3ccccc3OCC)nc(C=C(C#N)C#N)n2)cc1	i	-5.7	i	-1.9	-9.5	1.9	i	i	-1.31	-2.5
CC(=O)c1nnn(-c2cccc([N+](=O)[O-])c2)c1C	i	-8.2	i	-1.1	-32.1	17.0	.	.	.	.
O=C1N(Cc2ccccc2F)c2ccccc2C12OCCCO2	100*	13.3	i	0.6	-18.5	11.3	i	i	-1.14	-9.0
O=C(NNS(=O)(=O)c1ccc(F)cc1)c1cc2ccccc2cc1O	100*	10.8	i	15.6	5.9	13.6	23.5%*	i	-0.738	-11.5
Cc1noc(C)c1C(=O)Nc1sc(C)c(-c2ccccc2)c1C#N	25*	15.7	i	7.9	-1.2	6.5	46.5%*	i	-1.2	-7.5
CCOc1ccc(C(=O)C(C)OC(=O)C2CCN(c3ccc(C(F)(F)F)cn3)CC2)cc1 (configuration not stated)	25*	16.8	i	13.0	.	2.2	i	i	-1.14	-12.0
Cc1cccc(CN2C(=O)N/C(=C/c3ccc(C)s3)C2=O)c1	i	-88.4	i	12.7	-4.3	-26.9	i	i	-0.839	7.5
CC(=O)Nc1ccc(S(=O)(=O)NC(C)C(=O)NCC(c2ccco2)N(C)C)cc1 (configuration not stated)	.	.	i	7.5	.	13.1	.	.	.	.
CCN(CC)c1ccc(C=Nc2cc(C)cc(C)c2)c(O)c1	25*	16.0	-5.19*	-14.7	-34.4	13.1	i	i	-1.13	-3.0
COc1ccccc1CC(=O)N(Cc1ccccc1)c1cccc(C)c1	100*	23.5	i	-11.4	2.0	3.0	i	i	-1.21	-3.0
SMILES	TMEM16A inh	aSyn 5UTR inh	TMEM16A act	Jurkat NFkB inh	KLF5 inhibitor	697 NFkB inh	TMEM16A reconf	TMEM16A Ca cntr	Parental YFP cnt	ClC-1 inh
COc1ccc2cc3cc(C(=O)N4CCN(Cc5ccc6c(c5)OCO6)CC4)oc3nc2c1	25*	8.3	i	1.0	-23.6	1.9	i	i	-1.11	-4.5
C=CCC[C@@H](Cc1ccc(F)cc1)C(=O)OC[C@@H](Cc1c[nH]c2ccccc12)NC(=O)[C@@H](CC=C)CC(=O)N[C@H](CO)Cc1ccccc1	.	.	i	15.2	.	5.1	.	.	.	.
CCOc1cc(S(=O)(=O)NCc2ccccn2)c(C)cc1C	100*	2.0	.	-11.9	-2.8	-2.2	i	i	-1.22	-6.5
Cc1ccc(NC(=O)c2ccc3c(c2)OCCO3)cc1S(=O)(=O)Nc1cccc(Cl)c1	100*	-94.8	i	-25.6	-37.8	-58.9	i	i	-1.26	-3.0
CC1c2cc3c(cc2CCN1C(=O)c1ccc(Cl)cc1)OCCCO3 (configuration not stated)	25*	20.4	i	13.3	-24.2	-15.0	i	i	-1.04	-9.0
Cc1nn(S(=O)(=O)c2cccs2)c(C)c1Sc1ccc([N+](=O)[O-])cc1	100*	8.0	i	18.3	-6.0	-26.8	44.5%*	i	-0.988	-20.5
O=C(CSc1ccccc1)NCC1(N2CCOCC2)CCCCC1	i	-6.1	i	11.4	.	16.1	.	.	.	.
